Among the test systems are EKVX NSCLC; SN12C renal; UO-31 renal; TK-10 renal; ACHN renal; CAKI-1 renal; A498 renal; CCRF-CEM leukemia; MOLT-4 leukemia; SR leukemia.
What all share (experiment): NCI-60 one-dose screen, 48 h (100 = growth as untreated, 0 = no growth, -100 = all killed)
Holding throughout (settings): 10 µM unless noted

SMILES strings stand for the structures. About 83,000 compounds went through this panel and 20% of them were active in at least one assay; those are over-represented in the sample as a whole.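 Single-concentration screen, 48 h exposure, 96-well plates. Endpoint: percent growth. Below 10 = active.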 Unmarked numbers belong to inactive results. Active and inactive are the calls of the source.

As to `O=C(/C=C/c1cccnc1)/C=C/c1cccnc1`, the growth in the experiment with EKVX NSCLC was 43.3%; with SN12C renal, 4.41% (active); with UO-31 renal, -81.9% (active); in the experiment on TK-10 renal, 17.3%; with ACHN renal, 13%; in the experiment with CAKI-1 renal, -20.5% (active). The growth in the experiment with A498 renal is 93.1%; in the experiment on CCRF-CEM leukemia, -48.4% (active); in the experiment with MOLT-4 leukemia it was -22.8% (active); with SR leukemia it was -57.3% (active).

With `O=C(c1ccccc1)c1ccccc1Cl`, the growth in the experiment with EKVX NSCLC is 101%; in the experiment on SN12C renal, 101%; in the experiment on UO-31 renal it was 86.7%; in the experiment on TK-10 renal, 94.6%; in the experiment on ACHN renal, 112%; with CAKI-1 renal it was 109%. In addition, the growth with A498 renal is 86.1%; in the experiment with CCRF-CEM leukemia, 86.3%; in the experiment on MOLT-4 leukemia, 94.2%; in the experiment with SR leukemia it was 94.5%.

As to `CCOC(=O)c1c(C)nc(C)c(C(=O)OCC)c1-c1cccnc1`, the growth in the experiment on EKVX NSCLC is 105%; with SN12C renal, 109%; in the experiment with UO-31 renal, 94%; in the experiment on TK-10 renal, 121%; in the experiment with ACHN renal, 99.5%; in the experiment with CAKI-1 renal, 106%. The growth is 125% in the experiment on A498 renal, 102% with CCRF-CEM leukemia, 54.8% with MOLT-4 leukemia and 53.7% in the experiment with SR leukemia.

On to `O=C(Nc1ccc(Cl)cc1Cl)Nc1ccc(-c2cccnc2)cc1N1CCC(CO)CC1`, for which the growth in the experiment on EKVX NSCLC was 50.6%; in the experiment with SN12C renal, 30.7%; with UO-31 renal, 17%; in the experiment with TK-10 renal, 52.8%; in the experiment with ACHN renal it was 41.1%; in the experiment with CAKI-1 renal it was 25.5%. Further, the growth with A498 renal is 6.41% (active); in the experiment on CCRF-CEM leukemia it was 17.8%; in the experiment with MOLT-4 leukemia, -0.573% (active); in the experiment with SR leukemia, 6.57% (active).

`C/C(=N\N1CC(=O)NC1=O)c1ccc([N+](=O)[O-])o1`: the growth in the experiment on EKVX NSCLC was 90.8%; with SN12C renal it was 102%; in the experiment with UO-31 renal, 85.1%; in the experiment with TK-10 renal it was 105%; with ACHN renal, 105%; in the experiment on CAKI-1 renal it was 109%. The growth with A498 renal is 76.7%; in the experiment on CCRF-CEM leukemia, 106%; in the experiment with MOLT-4 leukemia it was 99.5%; in the experiment on SR leukemia it was 95.9%.

As for `CCOc1ccccc1C(=O)OCC(=O)Nc1cccc(S(=O)(=O)N(C)C)c1`, the growth was 104% in the experiment on EKVX NSCLC; 103% in the experiment with SN12C renal; 79% in the experiment on UO-31 renal; 169% in the experiment on TK-10 renal; 121% in the experiment on ACHN renal; 95.2% with CAKI-1 renal. The growth in the experiment with A498 renal was 118%; in the experiment with CCRF-CEM leukemia it was 169%; in the experiment on MOLT-4 leukemia, 105%; in the experiment on SR leukemia, 105%.

Consider `COc1ccc(-c2nn(-c3cccc(Cl)c3)cc2C2CC(c3ccccc3)=NN2C(C)=O)cc1` (stereo not given), for which the growth with EKVX NSCLC is 67.6%; with SN12C renal, 69.7%; with UO-31 renal, 58.9%; with TK-10 renal, 62.8%; with ACHN renal it was 15.1%; in the experiment with CAKI-1 renal it was 53%. The growth with A498 renal was 56.9%; with CCRF-CEM leukemia, 83%; in the experiment with MOLT-4 leukemia, 93.9%; with SR leukemia, 75.6%.

In the case of `COc1ccc2[nH]cc(/C=C3/C(=O)Nc4ccc(F)cc43)c2c1`, the growth in the experiment on EKVX NSCLC is 77.2%; in the experiment with SN12C renal, 78.2%; in the experiment with UO-31 renal it was 73.1%; with TK-10 renal, 104%; in the experiment on ACHN renal it was 68.4%; with CAKI-1 renal, 62.4%. The growth in the experiment on A498 renal was 76%; in the experiment on CCRF-CEM leukemia, 63.2%; in the experiment with MOLT-4 leukemia it was 61.6%; in the experiment on SR leukemia, 83.2%.

Turning to `Cc1cc(N2CCOCC2)nc(N2CCOCC2)n1`, the growth was 95.7% in the experiment on EKVX NSCLC; 95.5% with SN12C renal; -1.48% (active) with UO-31 renal; 92.2% in the experiment with TK-10 renal; 108% in the experiment on ACHN renal; 96.7% with CAKI-1 renal. Moreover, the growth was 100% in the experiment with A498 renal, 95.3% in the experiment with CCRF-CEM leukemia, 104% in the experiment on MOLT-4 leukemia and 105% in the experiment on SR leukemia.

Take `COc1ccc(/C=C2\COc3ccc(O)c(O)c3C2=O)cc1OC`: the growth is 42.2% in the experiment with EKVX NSCLC; -67.7% (active) in the experiment on SN12C renal; -87.9% (active) in the experiment with UO-31 renal; 5.44% (active) in the experiment with TK-10 renal; -56.3% (active) in the experiment on ACHN renal; 11.1% with CAKI-1 renal. Also, the growth in the experiment with A498 renal was 105%; in the experiment on CCRF-CEM leukemia, -13.9% (active); with MOLT-4 leukemia, -21.5% (active); with SR leukemia, -1.26% (active).

`CCOC(=O)C(C(C)=O)c1nc2sc3cc(Cl)ccc3n2c(=N)c1C#N` (stereo not given): the growth was 73.6% in the experiment on EKVX NSCLC; 85.9% in the experiment on SN12C renal; 76.1% in the experiment on UO-31 renal; 157% in the experiment with TK-10 renal; 109% in the experiment on ACHN renal; 91.6% with CAKI-1 renal. Besides, the growth in the experiment with A498 renal is 101%; in the experiment with CCRF-CEM leukemia, 163%; in the experiment on MOLT-4 leukemia, 44.9%; with SR leukemia it was 60.3%.

As to `N=C(N)/N=C(\CCc1nc2ccccc2[nH]1)c1nc2ccccc2[nH]1`, the growth with EKVX NSCLC was 92.7%; in the experiment on SN12C renal, 85.6%; in the experiment with UO-31 renal, 67.6%; in the experiment with TK-10 renal it was 105%; in the experiment on ACHN renal, 92.3%; with CAKI-1 renal it was 93.6%. Also, the growth was 111% with A498 renal, 99.5% in the experiment with CCRF-CEM leukemia, 107% in the experiment with MOLT-4 leukemia and 83.9% in the experiment with SR leukemia.

Take `CCC(O)C(C)(C)C` (stereo not given): the growth was 99% in the experiment on EKVX NSCLC; 101% in the experiment with SN12C renal; 101% with UO-31 renal; 98.8% with TK-10 renal; 110% in the experiment with ACHN renal; 94.3% in the experiment with CAKI-1 renal. Besides, the growth is 96.3% in the experiment on A498 renal, 116% with CCRF-CEM leukemia, 111% in the experiment with MOLT-4 leukemia and 110% in the experiment on SR leukemia.

For `O=C1OC(c2ccc(-c3ccccc3)cc2)=C/C1=C/c1cccs1`, the growth in the experiment on EKVX NSCLC is 78.8%; in the experiment on SN12C renal, 80.9%; with UO-31 renal, 82.9%; in the experiment on TK-10 renal, 86.8%; with ACHN renal it was 85.7%; in the experiment on CAKI-1 renal, 81.7%. The growth in the experiment on A498 renal is 97.1%; in the experiment on CCRF-CEM leukemia, -27.1% (active); with MOLT-4 leukemia it was 87.3%; in the experiment on SR leukemia, 91.5%.

The values above are taken from PubChem BioAssay (NCI).
